Screens deposited in PubChem BioAssay by National Center for Advancing Translational Sciences (NCATS).
Hits are enriched below; roughly 19% of the tested compounds scored in any of these assays.
KB-V1 cytotox – KB-V1 MDR subline cytotoxicity | KB-V1 MDR cells viability, CellTiter-Glo, 72 h | Potency, µM (top dose mostly 46.1 µM), usual class: cytotoxic | hit rate 3.4% among 400,000; note: nearly all actives have a fitted effect of over 60% in size
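Compound-treated KB-V1 multidrug-resistant cells, 72 h, 37 degrees C; viability by CellTiter-Glo. Fitted qHTS curves give the values.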
KB-3-1 tox – kills parental KB-3-1 adenocarcinoma cells. Potency, µM (series often up to 46.1 µM), usual class: cytotoxic. KB-3-1 viability, CellTiter-Glo ATP luminescence, 72 h. AID 1347075. hit rate 1.4% among 400,000; note: nearly all actives have a fitted effect of over 60% in size
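Luminescent ATP read-out (CellTiter-Glo) measures survival of drug-naive KB-3-1 cells after 72 h compound exposure at 37 °C. Titration series was screened from lowest to highest concentration, with DMSO vehicle plates as background controls.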
HT1080 IDH1KD tx – kills HT-1080 cells with IDH1 knockdown. hit rate 2% among 360,000. Potency, µM (top dose mostly 46.1 µM), for the others: at the highest dose activity, negative = toxicity, most hits filed as cytotoxic. HT-1080 IDH1 knockdown viability, ATP luminescence, 48 h;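 note: 0% = DMSO wells and -100% = cell-free medium wells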
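Knockdown cells (IDH1KD HT-1080) received compounds 2 h after plating at 750 cells/well and were kept 48 h at 37 °C in 5% FBS RPMI. A CellTiter-Glo luminescence read gave % activity for curve fitting.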
DT40 TDP1 CPT – DT40-hTDP1 cell growth loss with CPT; chicken DT40 Tdp1-/-;hTDP1 cells + 20 nM CPT, ATP luminescence, 48 h; Potency, µM (series often up to 46.2 µM), without a hit: at the top dose activity change, negative = growth inhibition, hits mostly inhibitors; AID 686979; hit rate 12% among 420,000; note: nearly all actives have a fitted effect of over 55% in size
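Chicken DT40 Tdp1-/- cells stably complemented with human TDP1 were seeded at 400 cells/well in medium containing 20 nM camptothecin, exposed to pin-transferred compounds, and grown at 37 °C for at least 48 hr. Viability was read as ATP luminescence.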
DT40 TDP1 no CPT – qHTS for Inhibitors of human tyrosyl-DNA phosphodiesterase 1 (TDP1): qHTS in cells in absence of CPT; hit rate 15% among 420,000; Potency, µM (series often up to 46.2 µM), for inactives: at the top dose activity change, negative = growth inhibition, hits mostly inhibitors; AID 686978, 2013; DT40 Tdp1-/- hTDP1 cells, no CPT, ATP luminescence, 48 h; note: nearly all actives have a fitted effect of over 55% in size
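No-CPT arm: Tdp1-/-;hTDP1 DT40 cells (400/well) plus compounds, incubated ≥48 hr at 37 °C. Readout CellTiter-Glo luminescence.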
HT1080-NT tox – kills 2HG-producing HT-1080-NT fibrosarcoma cells. HT-1080-NT fibrosarcoma viability, CellTiter-Glo ATP luminescence, 48 h. Potency, µM (highest dose often 46.1 µM), inactives show at the highest dose activity, negative = less viability, most hits filed as cytotoxic. hit rate 1.6% among 360,000;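 note: NT is the 2HG producing partner of a matched IDH1 knockdown line; 0% = DMSO-treated cells and -100% = media-only wells without cells; nearly all actives have a fitted effect of over 55% in size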
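Viability by CellTiter-Glo luminescence after 48 h compound exposure at 37C of HT-1080-NT cells (750/well, RPMI, 5% FBS). % activity scaled between DMSO wells and medium-only wells, then curve-fitted and categorized by curve class.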
The depositor's hits bear a star; i = inactive; ? = inconclusive; . = no result given; ! = a repeat was not active; [ ] = another dose, or the depositor's remark. Calls come from the whole dose curve; as a rule, active = well fitted curve in the direction sought with a large enough effect; inconclusive = small, poorly fitted or top-dose-only effect, or another doubt; inactive = no such curve, though single readings can be large; an effect the other way counts as inactive or inconclusive. Unless noted, % is set by controls: 0 for no effect and ±100 for the full control effect; potency is the fitted concentration of half-maximal effect.

SMILES	KB-V1 cytotox	KB-3-1 tox	HT1080 IDH1KD tx	DT40 TDP1 CPT	DT40 TDP1 no CPT	HT1080-NT tox
CCC(C)(C)C1CCC2(CC1)NC(=O)N(CC(=O)N(C)CC(=O)Nc1ccccc1C(F)(F)F)C2=O (stereo not given)	?	?	?	23µM*	?	-14%
O=C1CCCC2=C1C(c1ccccc1Cl)N=C(Nc1nc3ccccc3o1)N2 (stereo not given)	i	i	.	.	.	.
NC(=O)c1cccc(Nc2nc(C(N)Cc3ccc(C(F)(F)F)cc3)cs2)n1 (stereo not given)	i	?	?	6.5µM*	10µM*	7.3µM*
COC(=O)c1ccc(Cn2c(=O)cc(C)c3c(C)nn(C)c32)cc1	i	i	.	10µM*	16µM*	.
CCOC(=O)C1C(=O)NC(C)C1c1ccccc1 (stereo not given)	i	i	15%	-1%	-1%	20%
CCCCNC(=S)N/N=C/c1ccc(OCC(=O)Nc2c(C)cc(C)cc2C)c(OC)c1	i	i	8%	-28%	?	12%
Cc1nc2ccccc2c(=O)n1/N=C/c1ccc(F)cc1	i	?	?	-1%	15%	11%
CC1CCN(CCCNc2cc(NCCO)c([N+](=O)[O-])c3nonc23)CC1	i	i	0%	1%	-1%	6%
COC(=O)C(Cc1ccccc1)NC(=O)c1ccc(NS(=O)(=O)c2ccc3[nH]c(=O)[nH]c3c2)cc1 (stereo not given)	?	i	5%	-8%	11%	2%
Cc1ccc2nc(N(CCN(C)C)C(=O)/C=C/c3cccs3)sc2c1	i	i	?	?	16µM*	-29%
CCOC(=O)N1CCC(NC(=O)CC2C(=O)NCCN2Cc2ccccc2)CC1 (stereo not given)	.	.	0%	-13%	1%	0%
CCCCC[C@@H](C)N1C[C@H](COCc2ccccc2)Oc2cc(N3CCC[C@H]3COC)ccc2S1(=O)=O	?	i	-4%	5.8µM*	6.5µM*	0%
CC(C)CC(=O)Nc1ccccc1N1CCCC1	i	i	0%	-18%	0%	5%
Cc1nc(N2CCN(S(=O)(=O)c3ccccc3)CC2)c2c3c(sc2n1)CC(C)CC3 (stereo not given)	?	i	12%	-23%	?	13%
Cc1ccc(C(=O)NCc2ccccc2)cc1Br	18µM*	i	-2%	-7%	-8%	0%
CCOC(=O)c1c(C)[nH]c(C(=O)Cn2c(=O)c3c(ncn3CC)n(Cc3ccccc3)c2=O)c1C	?	i	-1%[9.24 µM]	26µM*	?	-15%
c1ccc2c(-c3csc(-c4ccncc4)n3)c[nH]c2c1	?	?	?	18µM*	15µM*	?
O=C(COC(=O)c1ncc(Cl)c(Cl)c1Cl)Nc1ccc(Cl)cn1	i	i	-1%	-9%	-9%	-7%
CCOC(=O)C(C(C)=O)C(c1ccc(OCCC(C)C)cc1)C(C(C)=O)C(=O)OCC (stereo not given)	i	i	-19%	?	16µM*	0%
COc1ccccc1N1CCN(C(=O)Nc2cccc(C)c2)CC1	i	i	3%	9%	?	9%
NCCCCCc1nnc(SC/C=C/c2ccccc2)o1	i	i	-12%	18µM*	23µM*	-9%
CCc1nc2c(OCc3cccc(Cl)c3)cccn2c1N(C)C(=O)C1CC1	i	i	?	16µM*	?	-27%
Cc1cccc(NC(=O)CSc2nc(=O)n(Cc3ccccn3)c3c2CCC3)c1C	i	i	.	4%	-15%	.
CCc1cc(=O)[nH]c(SCc2ccc(C)cc2)n1	i	i	-2%	-15%	-8%	-1%
CCOC(=O)C1=C(C)NC(=S)NC1c1ccsc1 (stereo not given)	i	i	9%	0%	16%	6%
SMILES	KB-V1 cytotox	KB-3-1 tox	HT1080 IDH1KD tx	DT40 TDP1 CPT	DT40 TDP1 no CPT	HT1080-NT tox
CC(C)(C)c1ccc(NC(=O)N2CCN(c3ccc([N+](=O)[O-])cn3)CC2)cc1	?	?	23µM*	3.3µM*	8.2µM*	?
COc1ccc(CCNC(=O)Cn2c(=O)nc(-c3ccccc3F)c3cc(Cl)ccc32)cc1OC	.	.	.	-7%	-27%	.
O=C(CCc1ccccc1)Nc1nc2c(F)cc(F)cc2s1	i	i	-4%	?	13µM*	2%
COc1ccc(Cl)cc1NC(=O)Cc1ccc(NC(=O)N2CCCCc3ccccc32)cc1	i	i	.	18µM*	21µM*	.
Cc1ccc(C)c(N2CCN(C(=O)C(CC(C)C)NS(=O)(=O)c3ccc4nc(C)sc4c3)CC2)c1 (stereo not given)	?	i	.	?	16µM*	.
CCCCCCCCN1C(=O)[C@H](CC(=O)N2CCC(c3ccccc3)CC2)C[C@@]2(C(=O)OC)CC(C)(C)CC=C12	i	i	-2%	?	16µM*	0%
COc1ccc2c(c1)CCC2=O	i	i	.	12%	3%	.
COc1ccccc1C1CN(c2ccccc2)N=C1c1cccs1 (stereo not given)	i	i	14%[9.24 µM]	?	?	?
CCOc1ccc(CCNC(=O)CSCc2nc(-c3cccc(C)c3)oc2C)cc1OCC	?	i	.	?	13µM*	.
CCOC(=O)c1c(-c2ccccc2)csc1NC(=O)c1cc(-c2ccc(C)c(F)c2)on1	i	i	.	4%	-4%	.
COc1ccc(/C=N/NC(=O)CN(C)C(=O)OCc2ccccc2)cc1OC	i	i	-13%	0%	-1%	-11%
CCCNC(=O)c1ccc(N2CCC3(CC2)CC(c2ccccc2)=NO3)c(NC(=O)c2cccc(OC)c2)c1	i	?	0%	?	13µM*	-6%
O=C(CSc1ccc(Cl)cc1)N1CCC(c2nc3ccccc3s2)CC1	10µM*	?	-7%[9.24 µM]	26µM*	?	?
Cn1nccc1-c1ccc(C(=O)Nc2cccc(NS(C)(=O)=O)c2)c2occc12	i	i	-8%	?	26µM*	-9%
CCn1c(=NC(=O)CCS(=O)(=O)c2ccccc2)sc2cccc(OC)c21	?	?	-7%	9.2µM*	7.3µM*	-13%
